In experiment [1] the test system is CRL-7250. The experiment is described as follows: Cytotoxic Profiling of Annotated Libraries Using Quantitative High-Throughput Screening (AID 1296008). For max response: % is set by controls: 0 for no effect and ±100 for the full control effect. Note: potency is the fitted concentration of half-maximal effect. Particulars: Five cell lines viability, CellTiter-Glo ATP luminescence, 48-72 h; max response: hits give low values. The procedure, abridged:
(§1)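 Cytotoxicity was measured as CellTiter-Glo ATP luminescence, read after 10 min at room temperature. Compound treatment of the cells lasted 48 or 72 hr at 37 degrees Celsius in a qHTS format.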
(In general: ATP-based viability assays read luminescence as a measure of living cells.)

In the next experiment the test system is HEK293. The experiment is described as above. The conditions noted are these: Five cell lines viability, CellTiter-Glo ATP luminescence, 48-72 h; max response: hits give low values. The gist of the method:
as §1

Another experiment relates to HaCat. The description is as above. Particulars: Five cell lines viability, CellTiter-Glo ATP luminescence, 48-72 h; max response: hits give low values. The procedure, abridged:
as §1

A further experiment has as its system NIH3T3. The experiment is described as above. Particulars: Five cell lines viability, CellTiter-Glo ATP luminescence, 48-72 h; max response: hits give low values. The gist of the method: as §1
In a further experiment the test system is ICS. The experiment is described as follows: qHTS profiling for inhibitors of Plasmodium falciparum proliferation (AID 504749). Note: potency is the fitted concentration of half-maximal effect. Particulars: P. falciparum in erythrocytes, SYBR Green DNA, 72 h; series mostly up to 28.7 µM. The procedure, abridged:
(§2)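 Three-day growth assay of blood-stage parasites in erythrocytes (0.3% parasitemia, 2.5% hematocrit) at 37 C, 5% CO2, quantified by SYBR Green DNA staining after overnight detergent lysis.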
A general note: In qHTS, concentration-response curves come from the screen itself.

The subject of a further experiment is JCK. The description is as above. The conditions noted are these: P. falciparum in erythrocytes, SYBR Green DNA, 72 h; series mostly up to 28.7 µM. The gist of the method:
as §2

In a further experiment the test system is N140. Described as above. The conditions noted are these: P. falciparum in erythrocytes, SYBR Green DNA, 72 h; series mostly up to 28.7 µM. The procedure, abridged: as §2
The next experiment has as its system P93_24. The experiment is described as above. Particulars: P. falciparum in erythrocytes, SYBR Green DNA, 72 h; series mostly up to 28.7 µM. The procedure, abridged:
as §2

For a further experiment, the system named is P94_40. Described as above. The conditions noted are these: P. falciparum in erythrocytes, SYBR Green DNA, 72 h; series mostly up to 28.7 µM. The procedure, abridged:
as §2

The next experiment relates to PAD. Described as above. Particulars: P. falciparum in erythrocytes, SYBR Green DNA, 72 h; series mostly up to 28.7 µM. The procedure, abridged:
as §2

The test system of a further experiment is PC15. The experiment is described as above. Particulars: P. falciparum in erythrocytes, SYBR Green DNA, 72 h; series mostly up to 28.7 µM. The gist of the method: as §2
The next experiment relates to PC26. The experiment is described as above. Particulars: P. falciparum in erythrocytes, SYBR Green DNA, 72 h; series mostly up to 28.7 µM. The gist of the method: as §2
Another experiment deals with PC49. The description is as above. Particulars: P. falciparum in erythrocytes, SYBR Green DNA, 72 h; series mostly up to 28.7 µM. The procedure, abridged:
as §2

Another experiment has as its system SC27B. Described as above. Particulars: P. falciparum in erythrocytes, SYBR Green DNA, 72 h; series mostly up to 28.7 µM. The gist of the method:
as §2

Another experiment relates to TAB109. Described as above. Particulars: P. falciparum in erythrocytes, SYBR Green DNA, 72 h; series mostly up to 28.7 µM. The procedure, abridged:
as §2

The test system of the next experiment is TAB113. The description is as above. Particulars: P. falciparum in erythrocytes, SYBR Green DNA, 72 h; series mostly up to 28.7 µM. The procedure, abridged:
as §2

The next experiment has as its system TAB165. The experiment is described as above. Particulars: P. falciparum in erythrocytes, SYBR Green DNA, 72 h; series mostly up to 28.7 µM. The gist of the method:
as §2

In the next experiment the test system is W2. The experiment is described as above. Particulars: P. falciparum in erythrocytes, SYBR Green DNA, 72 h; series mostly up to 28.7 µM. The procedure, abridged: as §2
The subject of the next experiment is KB-3-1. The experiment can be described thus: Cytotoxic Profiling of Annotated Libraries Using Quantitative High-Throughput Screening (AID 1296008). For max response: % is set by controls: 0 for no effect and ±100 for the full control effect. Note: potency is the fitted concentration of half-maximal effect. Particulars: Five cell lines viability, CellTiter-Glo ATP luminescence, 48-72 h; max response: hits give low values. The gist of the method: as §1
For experiment [2], the system named is CRL-7250. The experiment can be described thus: qHTS assay to identify novel small-molecules to repurpose for Merkel cell carcinoma treatment (AID 1296009). The conditions noted are these: MCC and control cell lines, CellTiter-Glo viability, 72 h; at 44.8 µM (top of the series) unless noted. The procedure, abridged: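 After compound transfer in DMSO, plates were kept 72 hr at 37 degree celsius. Luminescent ATP signal from CellTiter-Glo served as viability measure, normalized against DMSO and no-cell controls.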

Here are results for 20 molecules from PubChem BioAssay (NCATS).

Each structure is given as a SMILES string. Several values for one entry are separate records, joined by “and”; a condition that tells them apart may be missing. Identical values can stand only once. Results filed as inconclusive are left out. Values without a mark were called inactive. Activity calls are given as the source filed them. Calls come from the whole dose curve; as a rule, active = well fitted inhibition curve with a large enough effect; inconclusive = small, poorly fitted or top-dose-only effect; inactive = flat fitted curve, though single readings scatter.
Note: nearly all actives have a fitted effect of over 60% in size.

Regarding `CC1Sc2c(C(=O)O)c(=O)c3cc(F)c(N4CCNCC4)cc3n21` (stereo unspecified), the results for the max response with CRL-7250 [1], in the experiment with HEK293 and with HaCat were -1.22%, 4.19% and 0.258%, respectively. Also, the outcome in the experiment with NIH3T3 was inactive.
`Cc1ccc(N=CN(C)C=Nc2ccc(C)cc2C)c(C)c1`: the Potency entry in the experiment with ICS, in the experiment on JCK, with N140, in the experiment on P93_24, with P94_40 and in the experiment on PAD was “inactive” throughout. For the same molecule, the Potency result with PC15, in the experiment with PC26, in the experiment on PC49, with SC27B, in the experiment on TAB109 and with TAB113 was “inactive” throughout. Moreover, the Potency result in the experiment with TAB165 and in the experiment with W2 was “inactive” throughout. In addition, the figures for the max response in the experiment on CRL-7250 [1], in the experiment with HaCat and in the experiment with KB-3-1 were -6.67%, -15.3% and 1.07%, respectively. The outcome in the experiment on HEK293 and in the experiment with NIH3T3 was inactive.
On to `COc1ccc(OC)c(CC(C)N)c1` (stereo unspecified), for which the max response in the experiment with CRL-7250 [1] was -3.68%; in the experiment on KB-3-1 it was -0.889%; in the experiment on NIH3T3, -6.71%. Further, the call with HaCat was inactive.
For the molecule `CCC(OC(C)=O)C(CC(C)NC)(c1ccccc1)c1ccccc1` (stereo unspecified), the Potency in the experiment on CRL-7250 [1] is 43.7 µM (active); with HaCat, 27.6 µM (active). Besides, in the experiment on KB-3-1, the max response is -22.1%.
Turning to `O=C(CBr)Nc1ccc(Cl)cc1C(=O)c1ccccc1F`, the call in the experiment with CRL-7250 [1], in the experiment on NIH3T3 and in the experiment on CRL-7250 [2] was inactive. In addition, the figures for the max response in the experiment on HEK293 and in the experiment on HaCat were -0.335% and 3.69%, respectively.
Take `C[N+](C)(C)CCOC(=O)C(O)(c1ccccc1)c1ccccc1`: the Potency entry with ICS, in the experiment on JCK, in the experiment on N140, with P93_24, in the experiment on P94_40 and with PAD was “inactive” in each case. Also, the Potency result in the experiment with PC15, in the experiment with PC26, with PC49, with SC27B, with TAB109 and with TAB113 was “inactive” each time. For the same molecule, the Potency entry in the experiment with TAB165 and with W2 was “inactive” each time. Besides, the max response in the experiment with CRL-7250 [1] was 1.11%; in the experiment on HEK293 it was -0.686%; in the experiment on HaCat, 1.68%; in the experiment on KB-3-1 it was -1.19%; in the experiment on NIH3T3, 2.06%.
`CCOC(=O)C1(c2ccccc2)CCN(CCc2ccc(N)cc2)CC1`: the max response in the experiment on CRL-7250 [1] was -7.28%; in the experiment with HEK293, -24.8%; in the experiment with HaCat, -21.6%; in the experiment on NIH3T3, 2.24%.
As for `CCC1(c2cnc[nH]2)Cc2ccccc2C1`, the max response with CRL-7250 [1] was -7.94%; with HEK293, -9.84%; in the experiment with KB-3-1, -12.7% and -2.33%. In the experiment with NIH3T3, the call was inactive.
Regarding `CN1C(=O)[C@@H](NC(=O)c2cc3ccccc3[nH]2)N=C(c2ccccc2)c2ccccc21`, the Potency is 8.91 µM (active) in the experiment on ICS; 11.2 µM (active) in the experiment on P94_40; 10 µM (active) in the experiment with TAB165; 7.57 µM (active) in the experiment on W2; 11.9 µM (active) with HEK293. Also, the Potency entry in the experiment with JCK, in the experiment with PC15 and with PC49 was “inactive” throughout. The values for the max response in the experiment with CRL-7250 [1] and with KB-3-1 were -23.4% and 1.71%, respectively.
For `O=C(O)c1nn(Cc2ccc(Cl)cc2Cl)c2ccccc12`, the Potency result in the experiment with ICS, in the experiment with JCK, in the experiment with N140, in the experiment with P93_24, in the experiment with P94_40 and with PAD was “inactive” throughout. For the same molecule, the Potency result in the experiment with PC15, in the experiment with PC26, in the experiment with PC49, with SC27B, with TAB109 and in the experiment on TAB113 was “inactive” in each case. In addition, the Potency result with TAB165 and in the experiment with W2 was “inactive” throughout. Moreover, the max response is -5.04% and -7.58% with CRL-7250 [1]; -0.99% with HaCat; 4.9% and -9.13% with KB-3-1; -6.41% in the experiment with NIH3T3. For the same molecule, the molecule was called inactive in the experiment on HaCat and in the experiment with NIH3T3.
For the molecule `Cc1nnc2n1-c1sc(CCC(=O)N3CCOCC3)cc1C(c1ccccc1Cl)=NC2`, the molecule was classed as inactive with CRL-7250 [1], in the experiment on HEK293 and with CRL-7250 [2]. In addition, the max response in the experiment on KB-3-1 was -14.1% and 0.342%; in the experiment on NIH3T3, 2.45%.
With `C#C[C@]1(O)C=C[C@H]2[C@@H]3CCC4=CC(=O)CC[C@@H]4[C@H]3CC[C@@]21CC`, the max response in the experiment on CRL-7250 [1] was 0.605%; in the experiment with KB-3-1 it was -9.68%. Also, in the experiment with HaCat, the outcome was inactive.
Turning to `COc1ccc(CN2CCNCC2)c(OC)c1OC`, the Potency result in the experiment with ICS, in the experiment with JCK, in the experiment on N140, with P93_24, in the experiment with P94_40 and with PAD was “inactive” throughout. Also, the Potency entry in the experiment with PC15, with PC49, in the experiment with SC27B, in the experiment with TAB109, in the experiment on TAB113 and with TAB165 was “inactive” each time. Moreover, the max response in the experiment with CRL-7250 [1] is 0.0195%; in the experiment on HEK293 it was -9.25%; with KB-3-1, 5.8%; in the experiment on NIH3T3 it was 1.76%. The molecule was classed as inactive in the experiment with HaCat.
In the case of `CC(CC(C(N)=O)(c1ccccc1)c1ccccc1)N(C)C` (stereo unspecified), the max response was -1.58% in the experiment with CRL-7250 [1] and -10.9% with HaCat. Moreover, the molecule was classed as inactive in the experiment with HEK293 and in the experiment with NIH3T3.
Take `ClCCCN1CCN(c2cccc(Cl)c2)CC1`: the call in the experiment on CRL-7250 [1], in the experiment on HEK293, in the experiment on HaCat, with NIH3T3 and in the experiment on CRL-7250 [2] was inactive.
For the molecule `Nc1ccc(Cl)cc1C(=O)c1ccccc1F`, the max response is -4.36% in the experiment on CRL-7250 [1], -6.5% in the experiment with HEK293, 0.566% with HaCat and 0.255% with NIH3T3.
For the molecule `CCc1ccc(C2CCNCC2)cc1`, the molecule was classed as inactive in the experiment with CRL-7250 [1], in the experiment with HaCat and with CRL-7250 [2]. In addition, the max response with HEK293 was -21.3%; with NIH3T3 it was 1.66%.
In the case of `CCOC(=O)C(c1c(O)c2ccccc2oc1=O)c1c(O)c2ccccc2oc1=O`, the max response in the experiment on CRL-7250 [1] is -6.62%. The outcome with HEK293, with HaCat and with NIH3T3 was inactive.
As to `CC1N=C(N)OC1c1ccccc1` (stereo unspecified), the max response with CRL-7250 [1] is -30.4%; with KB-3-1, -3.1%; in the experiment on NIH3T3, -2.85%. Also, the molecule was classed as inactive in the experiment with HaCat.
`Cc1nc2ccccc2c(=O)n1-c1ccccc1Cl`: the values for the max response with CRL-7250 [1], with HaCat and in the experiment with KB-3-1 were -16.7%, -9.75% and -1.49%, respectively.
